# According to the supplement of paper PMC8728848:
# This is one part of a sample in which the strongest signals are shown more often than they occur.
# Experiments:
# Experiment in all cases: glycan array binding signal (z-score within array); higher = stronger binding
# Conditions in all cases: glycan notation: IUPAC condensed, linker removed
# [1] = tested on: Fuc(a1-2)Gal(b1-3)GalNAc(b1-3)Gal(a1-4)Gal(b1-4)Glc
# How it was run: (§1)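 From the Consortium for Functional Glycomics database, 3228 arrays were curated, keeping only those whose protein sequence was available. Binding is given as a within-array Z-score averaged across arrays sharing a protein sequence and across linkers. Negative Z-scores can be read as non-binding.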
# [2] = tested on: Fuc(a1-2)Gal(b1-3)GalNAc(a1-3)[Fuc(a1-2)]Gal(b1-4)Glc
# How it was run: as §1
# [3] = tested on: Fuc(a1-2)Gal(b1-3)GalNAc(b1-3)Gal
# How it was run: as §1
# Fuc(a1-2)Gal(b1-3)GalNAc = tested on: Fuc(a1-2)Gal(b1-3)GalNAc
# How it was run: as §1
# [4] = tested on: Fuc(a1-2)Gal(b1-3)GlcNAc(b1-3)Gal(b1-4)Glc
# How it was run: as §1
# [5] = tested on: Fuc(a1-2)Gal(b1-3)GlcNAc(b1-3)[Gal(b1-4)GlcNAc(b1-6)]Gal(b1-4)Glc
# How it was run: as §1
# [6] = tested on: Fuc(a1-2)Gal(b1-3)GlcNAc(b1-2)Man(a1-3)[Fuc(a1-2)Gal(b1-3)GlcNAc(b1-2)Man(a1-6)]Man(b1-4)GlcNAc(b1-4)GlcNAc
# How it was run: as §1
# [7] = tested on: Fuc(a1-2)Gal(b1-3)GalNAc(b1-3)Gal(b1-4)Glc
# How it was run: as §1
# [8] = tested on: Fuc(a1-2)Gal(b1-3)GalNAc(a1-3)[Fuc(a1-2)]Gal(b1-4)GlcNAc
# How it was run: as §1
# [9] = tested on: Fuc(a1-2)Gal(b1-3)GalNAc(b1-4)[Neu5Ac(a2-3)]Gal(b1-4)Glc
# How it was run: as §1
# Chain of PILRa (Mus musculus), Q2YSF3 (Q2YSF3 entry or part of it): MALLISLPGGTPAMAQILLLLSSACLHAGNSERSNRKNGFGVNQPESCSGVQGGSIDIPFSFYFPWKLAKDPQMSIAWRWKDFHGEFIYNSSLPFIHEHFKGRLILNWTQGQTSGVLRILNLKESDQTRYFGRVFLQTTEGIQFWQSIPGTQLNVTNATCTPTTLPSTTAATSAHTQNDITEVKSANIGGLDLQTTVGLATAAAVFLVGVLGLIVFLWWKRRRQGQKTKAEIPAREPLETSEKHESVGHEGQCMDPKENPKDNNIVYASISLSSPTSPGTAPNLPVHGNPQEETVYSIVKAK
# Chain of 6RG (Lolium perenne) (chain, as listed by the source): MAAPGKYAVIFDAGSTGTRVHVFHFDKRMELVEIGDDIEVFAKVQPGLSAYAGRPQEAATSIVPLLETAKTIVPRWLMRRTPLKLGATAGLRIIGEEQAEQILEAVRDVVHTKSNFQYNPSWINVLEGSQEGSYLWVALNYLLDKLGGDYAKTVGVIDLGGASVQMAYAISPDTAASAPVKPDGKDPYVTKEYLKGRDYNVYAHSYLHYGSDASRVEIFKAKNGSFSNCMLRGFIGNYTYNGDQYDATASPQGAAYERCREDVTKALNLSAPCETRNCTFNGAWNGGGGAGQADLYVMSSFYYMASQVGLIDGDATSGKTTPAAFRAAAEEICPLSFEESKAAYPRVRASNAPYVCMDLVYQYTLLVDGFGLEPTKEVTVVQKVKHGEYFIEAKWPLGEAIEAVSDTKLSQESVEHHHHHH
# Chain of Avaren (Actinomycete K97) (chain, as listed by the source): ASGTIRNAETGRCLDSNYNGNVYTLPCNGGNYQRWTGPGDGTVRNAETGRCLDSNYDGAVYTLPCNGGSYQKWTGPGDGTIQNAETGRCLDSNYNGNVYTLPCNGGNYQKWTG
# Chain of C3b (Homo sapiens), P01024 (P01024 23-667): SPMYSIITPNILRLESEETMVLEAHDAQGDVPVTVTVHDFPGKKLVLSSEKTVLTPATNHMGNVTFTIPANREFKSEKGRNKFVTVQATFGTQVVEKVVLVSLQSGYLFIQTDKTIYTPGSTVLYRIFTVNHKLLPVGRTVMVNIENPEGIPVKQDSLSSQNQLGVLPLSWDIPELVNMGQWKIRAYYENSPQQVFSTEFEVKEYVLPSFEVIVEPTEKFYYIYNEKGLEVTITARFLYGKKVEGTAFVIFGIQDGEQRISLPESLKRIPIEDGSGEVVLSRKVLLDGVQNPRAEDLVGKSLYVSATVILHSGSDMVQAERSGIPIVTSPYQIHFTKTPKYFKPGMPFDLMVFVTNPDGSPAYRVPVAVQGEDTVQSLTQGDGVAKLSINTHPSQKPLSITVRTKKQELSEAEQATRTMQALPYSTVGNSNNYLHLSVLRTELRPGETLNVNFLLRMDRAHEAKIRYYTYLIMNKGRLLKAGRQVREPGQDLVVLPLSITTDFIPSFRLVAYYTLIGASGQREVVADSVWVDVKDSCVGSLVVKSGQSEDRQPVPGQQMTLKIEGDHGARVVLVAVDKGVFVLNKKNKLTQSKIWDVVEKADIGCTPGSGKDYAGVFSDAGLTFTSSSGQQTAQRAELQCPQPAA
# Chain of Aggrecan (Rattus norvegicus), NP_071526 (chain, as listed by the source): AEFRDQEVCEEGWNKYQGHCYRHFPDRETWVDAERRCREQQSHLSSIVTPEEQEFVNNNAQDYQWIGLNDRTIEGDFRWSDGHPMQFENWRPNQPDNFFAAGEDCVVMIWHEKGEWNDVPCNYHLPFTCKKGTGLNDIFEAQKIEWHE
# Chain of PILRb (Mus musculus), Q2YSF2 (Q2YSF2 entry or part of it): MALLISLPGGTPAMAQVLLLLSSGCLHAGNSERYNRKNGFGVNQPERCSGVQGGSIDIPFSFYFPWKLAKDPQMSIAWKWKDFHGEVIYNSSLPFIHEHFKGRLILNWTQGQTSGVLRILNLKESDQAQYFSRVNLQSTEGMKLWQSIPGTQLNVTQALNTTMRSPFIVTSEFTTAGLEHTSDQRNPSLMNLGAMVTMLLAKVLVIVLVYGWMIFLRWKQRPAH
# Chain of CHT (Homo sapiens) (chain, as listed by the source): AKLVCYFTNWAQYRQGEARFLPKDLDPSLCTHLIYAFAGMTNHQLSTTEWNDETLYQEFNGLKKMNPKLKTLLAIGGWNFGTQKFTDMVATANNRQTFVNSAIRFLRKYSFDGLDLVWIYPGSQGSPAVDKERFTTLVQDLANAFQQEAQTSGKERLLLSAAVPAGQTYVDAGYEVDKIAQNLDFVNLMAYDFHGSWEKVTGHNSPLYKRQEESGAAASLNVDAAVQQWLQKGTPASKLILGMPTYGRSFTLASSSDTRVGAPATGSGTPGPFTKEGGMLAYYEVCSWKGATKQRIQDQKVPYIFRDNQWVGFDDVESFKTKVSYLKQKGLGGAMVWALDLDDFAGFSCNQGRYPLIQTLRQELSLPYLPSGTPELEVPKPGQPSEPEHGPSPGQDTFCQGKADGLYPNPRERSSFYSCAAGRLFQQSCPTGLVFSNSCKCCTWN
# Chain of CHI3L1 (Homo sapiens), P36222 (P36222 whole entry): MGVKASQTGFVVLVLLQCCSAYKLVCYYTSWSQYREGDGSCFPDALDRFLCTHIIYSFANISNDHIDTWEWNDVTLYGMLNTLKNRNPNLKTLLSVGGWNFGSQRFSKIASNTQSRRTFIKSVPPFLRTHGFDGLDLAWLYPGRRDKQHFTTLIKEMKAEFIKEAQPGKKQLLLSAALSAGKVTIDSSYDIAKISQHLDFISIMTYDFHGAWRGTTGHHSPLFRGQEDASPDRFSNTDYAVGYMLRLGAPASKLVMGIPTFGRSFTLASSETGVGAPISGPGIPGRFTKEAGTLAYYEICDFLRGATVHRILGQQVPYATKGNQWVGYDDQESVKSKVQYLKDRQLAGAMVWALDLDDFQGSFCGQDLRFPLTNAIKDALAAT
substance,measurement,setting,value
"PILRb (Mus musculus), Q2YSF2",glycan array binding signal (z-score),[1],-0.245
"PILRa (Mus musculus), Q2YSF3",glycan array binding signal (z-score),[2],0.037
same,glycan array binding signal (z-score),[3],0.134
same,glycan array binding signal (z-score),Fuc(a1-2)Gal(b1-3)GalNAc,-0.151
same,glycan array binding signal (z-score),[4],-0.127
same,glycan array binding signal (z-score),[5],-0.176
"Siglec-8 (Homo sapiens), Q9NYZ4",glycan array binding signal (z-score),[2]; mutation: R125K,0.206
same,glycan array binding signal (z-score),[1]; mutation: R125K,-0.14
same,glycan array binding signal (z-score),Fuc(a1-2)Gal(b1-3)GalNAc; mutation: R125K,-0.339
same,glycan array binding signal (z-score),[6],0.028
6RG (Lolium perenne),glycan array binding signal (z-score),[7],7.3
same,glycan array binding signal (z-score),[4],6.52
CHT (Homo sapiens),glycan array binding signal (z-score),"Fuc(a1-2)Gal(b1-3)GalNAc; mutation: D138V, E140I",0.451
Avaren (Actinomycete K97),glycan array binding signal (z-score),[8],-0.138
same,glycan array binding signal (z-score),[5],-0.128
"C3b (Homo sapiens), P01024",glycan array binding signal (z-score),[1],0.194
same,glycan array binding signal (z-score),[9],0.329
"Aggrecan (Rattus norvegicus), NP_071526",glycan array binding signal (z-score),[1],-0.123
"CHI3L1 (Homo sapiens), P36222",glycan array binding signal (z-score),[6],-0.032
